Assay results taken from PubChem BioAssay AID1159580 (chemical genetic matrix, 2015).
Values joined by “and” are separate entries in the source; they are usually repeats but may differ in a detail not shown here. Identical values can stand only once. Screen size: about 5,500 compounds; about 2,000 (36%) were called active. Not shown: some 18% with an inconclusive outcome. Cut-off read from the data, not from the text of the source: active = normalized growth mostly below about 0.91 (no sharp cut-off); inconclusive = no clear call, values can overlap the other calls; inactive = mostly above about 0.92. Some of the results follow.

Test: chemical genetic growth profiling, strain panel (AID 1159580);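 note: tested at 20 µM; growth read once vehicle control cultures reached saturation at 30 °C; 1 = growth at the plate median or of vehicle wells; lower values mean less growth of the strain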
Details: S. cerevisiae deletion strains, growth OD

Measured: normalized growth

CC(=O)OC1CCC2(C)C3CC(=O)C4(C)C(CC5OC6(CCC(C)CO6)[C@@H](C)C54)C3CC[C@H]2C1 (stereo not given in full)
inactive: locus YAL013W, strain DEP1, active compounds read low 0.982 | locus YAL021C, strain ccr4, active compounds read low 0.987 | locus YAL026C, strain drs2, active compounds read low 0.991 | locus YAL030W, strain snc1, active compounds read low 0.981 | locus YBL061C, strain skt5, active compounds read low 0.982 | locus YBR009C, strain hhf1, active compounds read low 0.991 | locus YBR021W, strain FUR4, active compounds read low 1.07 | locus YBR023C, strain chs3, active compounds read low 0.994 | locus YBR171W, strain sec66, active compounds read low 0.984 | locus YBR229C, strain ROT2, active compounds read low 0.99 | locus YBR231C, strain swc5, active compounds read low 1.01 | locus YBR279W, strain paf1, active compounds read low 0.987 | locus YCL011C, strain gbp2, active compounds read low 0.979 | locus YCL016C, strain dcc1, active compounds read low 0.98 | locus YCL029C, strain bik1, active compounds read low 0.963 | locus YCL069W, strain vba3, active compounds read low 1.01 | locus YCR088W, strain abp1, active compounds read low 0.994 | locus YDL005C, strain med2, active compounds read low 0.975 | locus YDL035C, strain GPR1, active compounds read low 1.01 | locus YDL040C, strain nat1, active compounds read low 0.99 | locus YDL074C, strain BRE1, active compounds read low 0.983 | locus YDL101C, strain DUN1, active compounds read low 0.992 | locus YDL185W, strain tfp1, active compounds read low 0.952 | locus YDL192W, strain arf1, active compounds read low 0.986 | locus YDR001C, strain nth1, active compounds read low 0.988 | locus YDR069C, strain doa4, active compounds read low 0.968 | locus YDR101C, strain arx1, active compounds read low 1 | locus YDR137W, strain rgp1, active compounds read low 0.973 | locus YDR159W, strain sac3, active compounds read low 1.03 | locus YDR162C, strain NBP2, active compounds read low 0.972 | locus YDR195W, strain ref2 0.942 | locus YDR297W, strain sur2, active compounds read low 0.978 | locus YDR318W, strain mcm21, active compounds read low 0.996 | locus YDR334W, strain swr1, active compounds read low 0.985 | locus YDR335W, strain msn5, active compounds read low 0.978 | locus YDR388W, active compounds read low 0.978 | locus YDR392W, strain spt3, active compounds read low 1.01 | locus YDR502C, strain sam2, active compounds read low 0.971 | locus YEL003W, strain gim4, active compounds read low 0.986 | locus YEL037C, strain rad23, active compounds read low 0.998 | locus YEL061C, strain CIN8 (second series), active compounds read low 0.999 | locus YER015W, strain faa2, active compounds read low 0.988 | locus YER016W, strain bim1, active compounds read low 0.96 | locus YER110C, active compounds read low 0.97 | locus YER111C, strain swi4, active compounds read low 0.995 | locus YER155C, strain BEM2 (second series), active compounds read low 0.999 | locus YER155C, strain BEM2, active compounds read low 1.01 | locus YER167W, strain BCK2, active compounds read low 1.01 | locus YFR010W, strain ubp6, active compounds read low 1 | locus YGL078C, strain dbp3, active compounds read low 0.988 | locus YGL086W, strain mad1, active compounds read low 0.993 | locus YGL167C, strain pmr1, active compounds read low 0.99 | locus YGL173C, strain kem1, active compounds read low 1.01 | locus YGL227W, strain vid30, active compounds read low 0.974 | locus YGL240W, strain doc1, active compounds read low 0.98 | locus YGL248W, strain PDE1, active compounds read low 0.991 | locus YGL253W, strain hxk2, active compounds read low 0.976 | locus YGR078C, strain PAC10, active compounds read low 0.986 | locus YGR135W, strain pre9, active compounds read low 0.977 | locus YGR252W, strain gcn5, active compounds read low 0.986 | locus YHR013C, strain ard1, active compounds read low 0.957 | locus YHR027C, strain rpn1, active compounds read low 0.982 | locus YHR030C, strain SLT2, active compounds read low 0.977 | locus YHR079C, strain IRE1 (second series), active compounds read low 0.987 | locus YHR079C, strain IRE1, active compounds read low 1.01 | locus YHR094C, strain hxt1, active compounds read low 0.975 | locus YHR129C, strain ARP1, active compounds read low 0.982 | locus YHR142W, strain chs7, active compounds read low 0.955 | locus YHR200W, strain rpn10, active compounds read low 0.993 | locus YIL066C, strain RNR3, active compounds read low 0.988 | locus YIL073C, strain SPO22, active compounds read low 0.931 | locus YIL125W, strain kgd1, active compounds read low 0.974 | locus YIR030C, strain dcg1, active compounds read low 0.988 | locus YJL092W, strain hpr5, active compounds read low 0.985 | locus YJL095W, strain BCK1 (second series), active compounds read low 0.981 | locus YJL095W, strain BCK1, active compounds read low 0.962 and 1 | locus YJL115W, strain asf1, active compounds read low 0.958 | locus YJL129C, strain trk1, active compounds read low 0.969 | locus YJL134W, strain LCB3, active compounds read low 0.99 | locus YJL154C, strain vps35, active compounds read low 0.986 | locus YJL164C, strain tpk1, active compounds read low 0.993 | locus YJL166W, strain qcr8, active compounds read low 0.965 | locus YJL168C, strain set2, active compounds read low 0.983 | locus YJL187C, strain SWE1 (second series), active compounds read low 0.977 | locus YJR066W, strain TOR1, active compounds read low 0.934 | locus YJR075W, strain HOC1, active compounds read low 0.988 | locus YKL009W, strain mrt4, active compounds read low 0.983 | locus YKL068W, active compounds read low 0.981 | locus YKL085W, strain MDH1 (second series), active compounds read low 0.988 | locus YKL085W, strain MDH1, active compounds read low 0.988 | locus YKL160W, strain elf1, active compounds read low 0.964 | locus YKR001C, strain vps1, active compounds read low 0.992 | locus YKR026C, strain gcn3, active compounds read low 1 | locus YKR091W, strain srl3, active compounds read low 0.964 | locus YLL001W, strain dnm1, active compounds read low 1.01 | locus YLL026W, active compounds read low 0.977 | locus YLL041C, strain sdh2, active compounds read low 0.992 | locus YLR027C, strain aat2, active compounds read low 0.965 | locus YLR039C, strain RIC1, active compounds read low 0.994 | locus YLR058C, strain SHM2, active compounds read low 0.982 | locus YLR102C, strain apc9, active compounds read low 0.972 | locus YLR113W, strain HOG1, active compounds read low 0.976 | locus YLR221C, strain rsa3, active compounds read low 1.01 | locus YLR258W, strain gsy2, active compounds read low 0.961 | locus YLR262C, strain YPT6 (second series), active compounds read low 0.974 | locus YLR268W, strain sec22, active compounds read low 0.984 | locus YLR320W, strain mms22, active compounds read low 1.03 | locus YLR342W, strain FKS1 (second series), active compounds read low 1.03 | locus YLR342W, strain FKS1, active compounds read low 0.975 | locus YLR357W, strain rsc2, active compounds read low 0.964 | locus YLR370C, strain arc18, active compounds read low 0.973 | locus YLR371W, strain rom2, active compounds read low 0.992 | locus YLR384C, strain iki3, active compounds read low 0.983 | locus YLR418C, strain cdc73, active compounds read low 1.02 | locus YML016C, strain PPZ1, active compounds read low 1.01 | locus YML032C, strain rad52, active compounds read low 0.996 | locus YML120C, strain ndi1, active compounds read low 0.989 | locus YML124C, strain tub3, active compounds read low 0.982 | locus YMR058W, strain fet3, active compounds read low 0.979 | locus YMR078C, strain ctf18, active compounds read low 0.986 | locus YMR125W, strain sto1, active compounds read low 0.986 | locus YMR129W, active compounds read low 0.975 | locus YMR205C, strain PFK2, active compounds read low 1 | locus YMR223W, strain ubp8, active compounds read low 0.981 | locus YMR231W, strain pep5, active compounds read low 0.989 | locus YMR263W, strain SAP30, active compounds read low 0.979 | locus YMR307W, strain GAS1, active compounds read low 1.06 | locus YNL067W, strain RPL9B, active compounds read low 0.967 | locus YNL071W, strain lat1, active compounds read low 1 | locus YNL153C, strain GIM3, active compounds read low 0.973 | locus YNL183C, strain NPR1, active compounds read low 0.956 | locus YNL209W, strain ssb2, active compounds read low 1 | locus YNL233W, strain BNI4, active compounds read low 0.989 | locus YNL248C, strain rpa49, active compounds read low 0.955 | locus YNL250W, strain rad50, active compounds read low 0.969 | locus YNL271C, strain bni1, active compounds read low 0.994 | locus YNL298W, strain CLA4, active compounds read low 0.973 | locus YNL307C, strain MCK1, active compounds read low 0.974 | locus YNL322C, strain KRE1 (second series), active compounds read low 0.98 | locus YNR049C, strain mso1, active compounds read low 0.966 | locus YNR052C, strain pop2, active compounds read low 0.976 | locus YOL006C, strain TOP1, active compounds read low 1.06 | locus YOL012C, strain htz1 0.635 | locus YOL147C, strain pex11, active compounds read low 0.965 | locus YOR001W, strain rrp6, active compounds read low 1.03 | locus YOR061W, strain CKA2, active compounds read low 0.997 | locus YOR069W, strain VPS5, active compounds read low 0.99 | locus YOR070C, strain gyp1, active compounds read low 0.993 | locus YOR080W, strain dia2, active compounds read low 0.974 | locus YOR083W, strain WHI5, active compounds read low 0.974 | locus YOR106W, strain vam3, active compounds read low 0.963 | locus YOR136W, strain idh2, active compounds read low 0.981 | locus YOR144C, strain elg1, active compounds read low 0.982 | locus YOR184W, strain ser1, active compounds read low 1.01 | locus YOR231W, strain MKK1, active compounds read low 0.988 | locus YOR265W, strain rbl2, active compounds read low 0.968 | locus YOR270C, strain vph1, active compounds read low 0.999 | locus YOR290C, strain snf2, active compounds read low 0.96 | locus YOR316C, strain cot1, active compounds read low 0.97 | locus YPL051W, strain arl3, active compounds read low 0.977 | locus YPL078C, strain atp4, active compounds read low 0.979 | locus YPL106C, strain sse1, active compounds read low 0.986 | locus YPL240C, strain hsp82, active compounds read low 0.982 | locus YPL241C, strain CIN2, active compounds read low 0.994 | locus YPL256C, strain CLN2, active compounds read low 0.993 | locus YPR119W, strain clb2, active compounds read low 0.995 | locus YPR141C, strain kar3, active compounds read low 0.97 | locus YPR163C, strain tif3, active compounds read low 0.962 | locus YPR167C, strain met16, active compounds read low 0.988 | strain wtn01, active compounds read low 0.985
